The list is not random: actives were taken first. Their share in the collection is about 0.54%.
CatS block: human cathepsin S inhibition | P25774 | recombinant cathepsin S, AMC dipeptide fluorescence, pooled mixtures | inhibition, %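 (tested at 5 µM per compound within 10-compound mixtures)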 | actives 0.06% (n = 62,000) | AID 501; in the data active = inhibition above about 32%, passing the limit was not always enough; inconclusive = no clear call, values can overlap the other calls;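 note: 0% = enzyme without compound and 100% = blank without enzyme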
Target sequence (P25774 115-331 limits assumed): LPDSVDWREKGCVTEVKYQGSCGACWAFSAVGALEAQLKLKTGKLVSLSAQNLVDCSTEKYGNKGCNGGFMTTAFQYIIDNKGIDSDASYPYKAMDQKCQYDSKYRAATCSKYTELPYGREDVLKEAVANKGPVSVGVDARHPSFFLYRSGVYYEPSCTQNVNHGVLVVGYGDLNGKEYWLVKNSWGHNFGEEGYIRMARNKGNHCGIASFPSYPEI
CatB mixtures: human cathepsin B inhibition by mixtures | Purified cathepsin B, AMC dipeptide fluorescence, compound mixtures | inhibition, %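 (ten-compound pools at 5 µM per compound and 50 µM total)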 | P07858 | actives 0.06% (n = 62,000); in the data active = inhibition above about 22%, passing the limit was not always enough; inconclusive = no clear call, values can overlap the other calls;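 note: 0% = enzyme without compound and 100% = no enzyme blank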
CatL block: inhibitors of human cathepsin L. P07711. purified cathepsin L, fluorogenic substrate, fluorescence. inhibition, %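 (tested at 10 µM)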. actives 0.17% (n = 58,000). AID 460; in the data active = inhibition above about 45%;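 note: 0% = enzyme with no compound and 100% = no enzyme blank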
CatB block: blocks human cathepsin B protease activity; AID 453; P07858; actives 0.1% (n = 63,000); purified cathepsin B, fluorogenic substrate, fluorescence; inhibition, %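 (tested at 10 µM)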; in the data active = inhibition above about 21%;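 note: 0% = enzyme with no compound and 100% = no enzyme blank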
C1s block: blocks human complement C1s protease activity; purified C1s, fluorogenic AMC substrate, pooled mixtures; mean inhibition % of two 10-compound mixtures (stronger effect = higher value), % at 5 µM (by protocol); actives 0.16% (n = 62,000);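 active = inhibition above 20% in each of the two 10-compound mixture wells holding the compound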;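 note: 0% = enzyme wells lacking compound mixture and 100% = no-enzyme blank wells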
Cathepsin G inh: blocks human cathepsin G enzyme activity; purified enzyme, AMC-tetrapeptide fluorescence, pooled mixtures; inhibition, % at 5 µM (by protocol); actives 0.2% (n = 62,000); AID 581;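 active = inhibition above 20% in each of the two mixture wells holding the compound; inactive = inhibition of 20% or less in either well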;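 note: 0% = enzyme control without mixture and 100% = blank lacking enzyme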
* marks the source's active call; other numbers are inactive results; ? = inconclusive; . = no result given.

SMILES	CatS block	CatB mixtures	CatL block	CatB block	C1s block	Cathepsin G inh
O=C(C1CCCN1S(=O)(=O)c1ccc(Cl)c(Cl)c1)N1CCCCC1 (stereo unspecified)	8	3	16	1	13	11
O=C(CN1CCCN(S(=O)(=O)c2ccc(Br)cc2)CC1)Nc1ccc2c(c1)OCO2	3	8	51*	-2	-5	-4
CC(Sc1ccc2nnc(-c3ccc(F)cc3)n2n1)C(=O)O (stereo unspecified)	17	4	54*	9	0	3
O=C(c1noc2c1CCc1ccccc1-2)N1CCCc2ccccc21	17	5	12	-3	-32	39*
COc1ccc2nc(COC(=O)c3ccco3)c(C(C)=O)[n+]([O-])c2c1	-6	3	-4	-1	5	0
Cc1ccc(-n2c(SCC(=O)N3CCCC3)nc3c(c2=O)SCC3)cc1	10	3	18	-1	21*	11
COc1ccccc1-c1cc(C(=O)NC(C)c2ccccc2)no1 (stereo unspecified)	-6	7	-3	0	7	33*
CCN(C(=O)COc1cc(=O)n(CC)c2ccccc12)c1cccc(Cl)c1	6	4	3	25*	18	10
CC(C)Oc1ccc(/C(O)=C2/C(=O)C(=O)N(CCCN3CCOCC3)C2c2ccncc2)cc1 (stereo unspecified)	9	0	.	1	-4	-4
CCOC(=O)c1ccc(N=Cc2nc(-c3ccccc3)oc2OC(C)=O)cc1	19	3	5	9	-9	28*
CS(=O)(=O)c1cccc(C(=O)NCc2ccccc2)c1	-3	2	-1	0	1	-2
Cc1ccc(N2CC(C(=O)NCC3CCCO3)CC2=O)cc1Cl (stereo unspecified)	14	5	20	13	9	15
Nc1nonc1-c1nc2ccccc2[nH]1	2	52*	41	18	9	-2
CC(C)CCNC(=O)[C@H](CC(C)C)NC(=O)[C@H]1O[C@@H]1C(=O)O	.	100*	99*	.	13	11
Cc1cc(C)n(C(=O)c2ccc(C)c(S(=O)(=O)N3CCCC3)c2)n1	6	4	-2	4	17	14
COc1ccccc1CN(Cc1ccco1)S(=O)(=O)c1ccc(-n2cnnn2)c(OC)c1	60*	15	10	7	-8	12
Nc1nnnn1CC(=O)OCc1cccc(Br)c1	.	.	20	1	.	.
C/C(N)=N\S(=O)(=O)c1ccc(Cl)cc1	4	5	15	29*	18	10
CCOC(=O)N1CCC(NC(=O)c2cnc3n(c2=O)CCS3)CC1	1	2	-5	1	-4	22
Nc1cc(OC(=O)c2ccco2)nn1S(=O)(=O)c1ccc(F)cc1	-3	60*	8	61*	8	3
CCN(C(=O)COc1cc(=O)n(CC)c2ccccc12)c1cc(Cl)ccc1OC	-2	1	.	3	-2	-2
Cn1cnnc1SCc1ccc(C(=O)n2ncc(C#N)c2N)cc1	-5	-2	18	3	-6	47*
CC(=O)Nc1ccc(S(=O)(=O)N2CCSC2C(=O)O)cc1 (stereo unspecified)	4	3	-2	-3	5	0
CSc1nc(-c2ccco2)nn1C(=O)c1ccc(C)cc1	-3	4	.	1	67*	62*
CCOC(=O)C(NS(=O)(=O)c1ccc(Br)cc1)C(C)C (stereo unspecified)	-9	-1	0	2	-18	-13
SMILES	CatS block	CatB mixtures	CatL block	CatB block	C1s block	Cathepsin G inh
COC(=O)c1sc(N2C(=O)C(O)=C(C(=O)c3ccc(C)o3)C2c2ccc(F)cc2)nc1C (stereo unspecified)	-11	4	11	6	20	59*
Cn1c(=O)c2c(-c3ccccc3)n(-n3cnnc3)cc2n(C)c1=O	-6	50*	25	59*	3	9
O=C(NCCC1=CCCCC1)C1CCN(c2nnc(-n3cccc3)s2)CC1	2	3	.	4	6	9
COc1ccc(S(=O)(=O)NC(CC(=O)N2CCc3ccccc32)c2ccco2)cc1 (stereo unspecified)	6	0	49*	0	3	2
O=C(CSc1nnc(-c2ccco2)c(-c2ccco2)n1)Nc1ccccc1	15	?	31	57*	-61	10
O=C(Nc1ccc2oc(=O)ccc2c1)c1cccnc1	2	5	4	0	23*	16

Assay outcomes deposited in PubChem BioAssay by PCMD.
